Screening results: PubChem BioAssay, Broad Institute
RAD52 anneal inh: RAD52 DNA annealing inhibitors, primary screen, biochemical, FRET, single point, set 2. DNA repair protein RAD52 homolog (Homo sapiens), P43351. recombinant RAD52 DNA annealing, FRET fluorescence. inhibition, % at 18.7 µM. actives 0.46% (n = 360,000). AID 651710, 2012;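 active means every replicate showing at least 50% inhibition; inconclusive means mean inhibition at least 50% but not in every replicate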
Target sequence (P43351 whole entry, looked up): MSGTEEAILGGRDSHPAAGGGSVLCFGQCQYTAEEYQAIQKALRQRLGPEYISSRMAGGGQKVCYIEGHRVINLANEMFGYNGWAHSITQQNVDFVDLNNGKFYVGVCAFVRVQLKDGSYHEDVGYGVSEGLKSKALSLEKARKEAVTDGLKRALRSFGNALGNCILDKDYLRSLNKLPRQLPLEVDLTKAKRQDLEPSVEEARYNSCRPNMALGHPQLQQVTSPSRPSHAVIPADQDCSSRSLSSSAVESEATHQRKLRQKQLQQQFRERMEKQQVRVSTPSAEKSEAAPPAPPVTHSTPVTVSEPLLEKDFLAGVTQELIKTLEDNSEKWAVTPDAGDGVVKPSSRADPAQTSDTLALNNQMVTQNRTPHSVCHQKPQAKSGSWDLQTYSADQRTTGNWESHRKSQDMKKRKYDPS
AF4-AF9 inh: inhibitors of AF4 peptide binding to AF9, primary screen, biochemical, AlphaScreen, biotin-AF4 peptide, FLAG-AF9, single point; Protein AF-9 (Homo sapiens), P42568; inhibition, % at 10 µM; actives 0.47% (n = 350,000);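 active means every replicate reaching a set inhibition limit, whatever the replicate mean, cut at about 25% in these data; inconclusive means mean inhibition reaches that limit but some replicates miss it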;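 further: 0% = plate neutral control median and 100% = total signal loss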
NSD2 inh: NSD2 histone methyltransferase inhibitors, primary screen, biochemical, AlphaScreen, single concentration, set 2 | Histone-lysine N-methyltransferase NSD2 (Homo sapiens), O96028 | NSD2 peptide methylation, 120 min | inhibition, % at 12.5 µM | actives 0.54% (n = 310,000); in the data active means inhibition above about 50%
rRNA inh HTS: reduced GFP signal of wild-type E. coli, primary screen, bacterial rRNA inhibitor project, GFP/RFP fluorescence, OD600, single point. E. coli WT GFP vs humanized-ribosome RFP mutants, 24 h; stronger effect = lower value; DMSO median 0, no signal -100. GFP signal change (wild-type ribosome), % (test concentration not listed). actives 1.6% (n = 350,000);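 active means significant combined selectivity score with lowered wild-type GFP, culture density cut under 30%, mutant RFP and density less affected; inactive means any of these conditions unmet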
Casp6 inh: human caspase-6 inhibitors, primary screen, biochemical, VEID-R110 fluorescence, single point, set 2 | inhibition, % at 12.5 µM | actives 0.53% (n = 350,000) | purified caspase-6, Z-VEID-R110 cleavage fluorescence | P55212;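 active means mean inhibition across replicates at least about 35%, with every replicate also reaching that limit, limit read from the data; inconclusive means only one of the two criteria met; inactive means neither criterion met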;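 further: 0% = median of neutral control wells and 100% = no fluorescence left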
DNA binder FP: DNA-binding compounds via dye displacement, dose response, artefact control for RAD52 inhibitor project, biochemical, fluorescence polarization, cherry-pick; actives 8% (n = 1,000); AC50, µM; Salmon sperm DNA/acridine orange FP displacement; AID 652128, 2013; shares compounds with RAD52 anneal inh;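 active means fitted half-maximal concentration for signal loss at or below twice the highest dose tested, in every separate run, actives reach about 64 µM in these data; inconclusive means runs disagree, or flat partial signal loss, or poor fit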
Active calls of the source: *; i = inactive; u = inconclusive; x = no result given. An excerpt weighted towards active compounds, which were near 2.5% of everything screened.

SMILES	RAD52 anneal inh	AF4-AF9 inh	NSD2 inh	rRNA inh HTS	Casp6 inh	DNA binder FP
COc1cccc2sc3ccc(C#CC4(N)CCCCC4)cc3c(=O)c12	90*	11	x	-38	-3	i
Cc1cc2c(NC(=O)CC(C)(C)CC(=O)O)cccc2nn1	-3	1	31	24	12	x
Cc1ccc2nc(N(CCCN(C)C)C(=O)c3ccc(S(=O)(=O)N4CCc5ccccc5C4)cc3)sc2c1	74*	5	1	2	11	i
CN(C)CCNc1cc(-c2ccncc2)nc2ccccc12	80*	3	14	20	-38	i
O=C(N[C@H]1CC[C@H](CC(=O)N2CCc3ccccc3C2)O[C@H]1CO)C1CCOCC1	-3	-25	x	0	-2	x
Cc1cccc(-c2ccc3[nH]c4c(c3c2)CCN2C[C@@H]([C@H](C)O)[C@@H](N(C)C(=O)NC3CCCCC3)C[C@@H]42)c1	6	16	x	-49	-10	x
CO[C@@H]1CN(C)C(=O)c2ccc(NS(=O)(=O)c3ccccc3Cl)cc2OC[C@H](C)NC[C@@H]1C	-6	-1	x	2	x	x
COCC(=O)N1C[C@H](C)[C@H](OC)CN(C)C(=O)c2ccc(NC(=O)Nc3ccccc3)cc2OC[C@@H]1C	-3	4	x	-2	2	x
CC(=O)N(C)C[C@@H]1Oc2ncc(C#C[C@@H](C)O)cc2C(=O)N([C@@H](C)CO)C[C@@H]1C	8	-6	x	2	-1	x
COc1ccc(/C=N/NC(=O)c2cc(OC)c(OC)c(OC)c2)cc1CN1CCc2cc(OC)c(OC)cc2C1C (centres undefined)	53*	8	3	-2	-7	i
CN(C)CCCNc1ncnc2sc(-c3ccccc3)cc12	68*	13	x	4	-26	u
CC(C)n1c2ccccc2c2cc([N+](=O)[O-])ccc21	-21	5	0	5	2	x
CN(C)CCc1cc2c(c3c1ccc1ccccc13)OCO2	100*	22	48	-52	-19	37µM*
CC(=O)Nc1cc(-c2cccc(C(=O)NCCN(C)C)c2)cn2c(-c3ccccc3)cnc12	90*	-8	13	5	-8	i
c1cncc(Nc2c3ccccc3nc3ccccc23)c1	59*	-13	-1	-4	1	i
O=C(NCC1CCCCC1)C1(CC2CC(c3ccc(Cl)cc3)=NO2)CCNCC1 (centres undefined)	67*	9	x	-55	-1	i
CS(=O)(=O)Nc1ccc2c(c1)[C@H]1C[C@@H](CC(=O)NCc3ccccn3)O[C@@H](CO)[C@H]1O2	1	-2	x	3	-3	x
CO[C@@H]1CN(C)C(=O)c2cc(NC(=O)C3CCC3)ccc2OC[C@@H](C)NC[C@@H]1C	-7	-2	x	0	1	x
CCCCCCOc1ccc(/C(C)=N/NC2=NCCN2)cc1	54*	u	-3	-53	-59	i
CC(C)(C)C(=O)c1c(N)[nH]c(C(=O)c2ccccc2)c1-c1ccc(Cl)cc1	-13	2	x	-33	0	x
CN(C)c1cccc2c1c(NC(=O)Nc1ccc(Cl)cc1Cl)nn2C	-7	x	-2	6	0	x
CO[C@H]1CN(C)C(=O)c2cc(NS(=O)(=O)c3cn(C)cn3)ccc2OC[C@H](C)N(Cc2cccc(F)c2)C[C@@H]1C	6	1	x	1	0	x
COc1cc(NCc2ccccc2O)c2ncccc2c1	-11	3	-1	-10	4	x
C/C(=N\NC(=O)c1ccccc1O)c1cccc(NC(=O)c2ccccc2)c1	-26	3	x	-39	5	x
O=C(NCc1ccc(F)cc1)[C@H]1[C@H](CO)[C@H]2Cn3c(cccc3=O)[C@@H]1N2C(=O)C1CC1	1	1	x	3	0	x
SMILES	RAD52 anneal inh	AF4-AF9 inh	NSD2 inh	rRNA inh HTS	Casp6 inh	DNA binder FP
CCOC(=O)C1=C(C)N=c2s/c(=C\c3ccc(OCC(=O)O)cc3)c(=O)n2C1c1ccccc1OC (centres undefined)	-99	8	2	-7	7	x
CO[C@@H]1CN(C)C(=O)c2ccc(NC(=O)NC(C)C)cc2OC[C@H](C)N(C(=O)CN(C)C)C[C@H]1C	-3	-1	x	2	-1	x
CCCN1C[C@@H](C)[C@H](OC)CN(C)C(=O)c2cc(NC(=O)c3ccc(F)cc3)ccc2OC[C@H]1C	16	1	x	-5	3	x
O=C(C[C@@H]1C=C[C@H](NS(=O)(=O)c2ccc(F)cc2)[C@@H](CO)O1)NCc1ccccc1F	4	-4	x	-1	-1	x
CCn1c(SCC(N)=O)nc2sc3c(c2c1=O)CCN(C)C3	56*	2	0	-1	-2	i
CC1CCCCN1CCNC(=O)c1cc2c(-c3ccccc3F)nn(C)c2s1 (centres undefined)	56*	1	x	-7	1	i
CCCCN(CC)CCCNC(=S)Nc1ccc2nc(N3CCN(C)CC3)cc(C)c2c1	92*	26*	21	8	-90	i
COc1cccc(-c2nc(N3CCN(C)CC3)c3ccccc3n2)c1O	87*	20	20	-23*	-2	u
COc1ccc(-c2csc(Nc3cccc(C)n3)n2)cc1	9	-1	-2	-2	0	x
CCSc1ccc(-c2cc(NC=O)c3ncc(-c4cccc(C(=O)NCCN(C)C)c4)n3c2)cc1	66*	43*	11	-33	-96	i
COc1cc(CN2CC3(CCN(C)CC3)c3c([nH]c4cc(OC)ccc34)[C@@H]2CO)cc(OC)c1	x	x	x	-1	x	x
Cc1cc(N2CCCC2)nc2ccc(NC(=S)NCCCOC(C)C)cc12	58*	10	2	3	x	i
CCN1CCN(CCNC(=O)c2ccc3nc(-c4cccc(C)c4)c(-c4cccc(C)c4)nc3c2)CC1	68*	28*	31	-57	-84	i
CC(C)(C)NCC(O)CON=C1c2ccccc2-c2ccccc21 (centres undefined)	55*	14	26	-29	-3	i
COc1ccc(N2CCc3c(C)nc4c(OC)cc(OC)cc4c32)cc1	87*	3	3	-21	0	i
NCCCC[C@H]1CNC(=S)N1CCc1cc(C(F)(F)F)cc(C(F)(F)F)c1	67*	5	x	-22	-145	i
